# Test results reported in PubChem BioAssay AID1851 (National Center for Advancing Translational Sciences (NCATS), 2009).
# Values joined by “and” are separate entries in the source; they are usually repeats but may differ in a detail not shown here. Equal values may be shown once. Screen size: about 16,000 compounds; about 2,600 (16%) were called active. Another 20% or so got no clear call; they are omitted. Calls come from the whole dose curve; as a rule, active = well fitted curve in the direction sought with a large enough effect; inconclusive = small, poorly fitted or top-dose-only effect, or effect the other way; inactive = no such curve, though single readings can be large or run the other way. Not all results are given here.
# Target: Cytochrome P450 2D6 (Homo sapiens) (UniProt P10635)
# Assay: Cytochrome panel assay with activity outcomes
# Conditions: recombinant CYP, pro-luciferin dealkylation, luminescence, p450-cyp2d6; series mostly up to 57.1 µM; activity, negative = inhibition: at the top concentration
# % is set by controls: 0 for no effect and ±100 for the full control effect.
# Sequence of Cytochrome P450 2D6 (Homo sapiens) (P10635 whole entry, looked up): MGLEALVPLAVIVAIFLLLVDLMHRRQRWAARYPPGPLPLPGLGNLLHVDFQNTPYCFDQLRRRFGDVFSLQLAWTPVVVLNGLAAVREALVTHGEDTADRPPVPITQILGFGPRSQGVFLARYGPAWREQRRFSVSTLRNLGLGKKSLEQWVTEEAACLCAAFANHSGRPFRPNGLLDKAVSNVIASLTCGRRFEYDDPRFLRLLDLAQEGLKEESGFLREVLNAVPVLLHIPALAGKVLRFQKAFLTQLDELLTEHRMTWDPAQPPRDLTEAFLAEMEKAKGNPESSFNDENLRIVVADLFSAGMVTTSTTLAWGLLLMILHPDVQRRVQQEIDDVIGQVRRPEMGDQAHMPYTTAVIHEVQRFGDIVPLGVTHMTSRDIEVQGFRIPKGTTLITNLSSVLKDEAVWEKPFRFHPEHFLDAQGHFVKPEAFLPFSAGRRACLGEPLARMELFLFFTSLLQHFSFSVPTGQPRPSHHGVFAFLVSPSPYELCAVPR
SMILES,"activity, negative = inhibition",AC50
CC(=O)Nc1ccc(NC(=O)Cn2c(-c3ccc(F)cc3)cnc2SCC(=O)Nc2c(C)cccc2C)cc1,-9.43% (inactive),
CCOC(=O)C1CCN(C(=O)C2CCN(c3nc4ccc(OC)cc4s3)CC2)CC1,-25.3% (inactive),
O=C(O)C[C@H](Cc1ccc2c(c1)OCO2)C(=O)O,-3.42% [at 11.4 µM] (inactive),
COc1ccc(-c2cc(C(F)(F)F)n3nc(C(=O)NCc4ccco4)c(Cl)c3n2)cc1,16.5% (inactive),
CCCNc1nc(NCC)nc(OC)n1,3.27% (inactive),
COC(=O)[C@@]1(Cc2ccc(OC)cc2)[C@H]2c3cc(C(=O)N4CCCC4)n(Cc4cc(F)cc5c4OCOC5)c3C[C@H]2CN1C(=O)c1ccccc1,-3.21% (inactive),
Cc1ccc(S(=O)(=O)NNc2ccccc2)cc1,,7.94 µM (active)
COC(=O)[C@](C)(N)Cc1ccc(O)cc1,4.18% (inactive),
Cc1ccccc1S(=O)(=O)O[C@@H]1NS(=O)(=O)c2ccccc21,6.51% [at 11.4 µM] (inactive),
c1ccc(CCNc2nnnn2-c2ccccc2)cc1,-16.8% (inactive),
O=S(=O)(c1ccccc1S(=O)(=O)N1CCCCC1)N1CCCCC1,-8.09% (inactive),
CN(Cc1ccco1)c1nc(-c2ccc3c(c2)OCO3)nc2ccccc12,,10 µM (active)
N#Cc1cccc(NC(=O)N2CCCC3(CCN(C(=O)c4cc(C(F)(F)F)cc(C(F)(F)F)c4)CC3)C2)c1,-13.8% (inactive),
CN1CCN([C@@H]2Cc3ccccc3Sc3ccc(Cl)cc32)CC1,,0.398 µM (active)
O=C(c1ccc(Cl)cc1)N1CCCC(c2ccccc2)=N1,-18.1% (inactive),
Cc1cc2nc(C3CCCN(C(=O)NCc4ccccc4)C3)[nH]c2cc1C (configuration not stated),,5.01 µM (active)
O=C(Nc1cc(C(F)(F)F)ccc1N1CCCCC1)c1ccc(Br)o1,0.271% (inactive),
CCOc1ccc(NC(=O)Cn2nnc(C(=O)NCc3ccccc3OC)c2N)cc1,29.3% (inactive),
CCN(CC)Cc1c(O)ccc2c(=O)c(Oc3ccccc3OC)coc12,6.48% (inactive),
CCOC(=O)c1sc(C)c(C(=O)NCC(C)(C)CN(C)C)c1N,,1.78 µM (active)
Cc1ccc(C)c(-c2cc(C(=O)Nc3sc(C)c(C)c3C(N)=O)c3ccccc3n2)c1,2.56% (inactive),

SMILES,"activity, negative = inhibition",AC50
COc1ccc(NC(C)=O)cc1NC(=O)CN1CCN(CC(=O)Nc2ccccc2Cl)CC1,-21.7% (inactive),
Cc1noc(C)c1-c1nc(N2CCOCC2)c2ccccc2n1,-9.56% (inactive),
Cc1cn(CC[C@H](N)C(=O)O)c(=O)[nH]c1=O,-3.77% [at 11.4 µM] (inactive),
COc1ccccc1-c1nc(NCc2ccccc2)c2ccccc2n1,,1.58 µM (active)
Cc1cc(C)c2[nH]c(=O)c(CN(Cc3ccco3)C(=O)c3cccs3)cc2c1,-0.89% (inactive),
Cc1ccc(-n2c3c(c(=O)[nH]c2=O)C(C(F)(F)F)(C(F)(F)F)NC(=O)N3)cc1,-1.45% (inactive),
COc1ccc2c(c1)C(=O)N(c1ccccc1)C(=O)C2,6.59% (inactive),
COCCNC(=O)CCCCCn1c(=S)[nH]c2ccccc2c1=O,-1.04% (inactive),
CCOC(=O)c1sc2nc3c(cc2c1N)COC(C(C)C)C3 (configuration not stated),-0.0841% (inactive),
CCCCOC(=S)NC(=O)c1sc2ccccc2c1Cl,-28.5% (inactive),
CCCCN(C(=O)Nc1ccc(OCC)cc1)C1CCN(C(C)=O)CC1,17.3% (inactive),
CC(C)CO/N=C1/C[C@@H](O)[C@@H](O)[C@@H]2[C@@H]3C(=O)N(C[C@@H]4CCCO4)C(=O)[C@H]3CC[C@@H]12,17.5% [at 11.4 µM] (inactive),
Cc1cc(NC(=S)NC(=O)CC(C)C)ccc1Br,-0.0883% (inactive),
O[C@@H](COc1cccc2ccccc12)CN1CCOCC1,-5.64% [at 11.4 µM] (inactive),
Cc1ccc(S(=O)(=O)N[C@H]2COC(=O)CC=C[C@@H](C)[C@H]3C=C[C@H](O)[C@@H](COC(=O)CC=C[C@H]2C)O3)cc1,-6.53% [at 11.4 µM] (inactive) and 13.3% [at 11.4 µM] (inactive),
CN(C)c1ncc2nc(-c3ccccc3)c(=O)n(C3CC3)c2n1,-20.7% (inactive),
CN1Cc2c(N)cccc2[C@H](c2ccccc2)C1,,31.6 µM (active) and 6.31 µM (active)
COc1cccc(-c2noc(Cn3nc(C)c([N+](=O)[O-])c3C)n2)c1,-13.8% (inactive),
C=CCn1c(SCC(=O)Nc2ncc(Cc3ccc(Br)cc3)s2)nnc1-c1ccncc1,-19.6% (inactive),
CCC(=O)Nc1ccc(C(=O)NNC(=O)c2cccs2)cc1,-12.3% (inactive),
COc1ccc(CC(=O)Nc2cccc(/C(C)=N/NC(=O)c3cccc([N+](=O)[O-])c3)c2)cc1,-14.5% (inactive),

SMILES,"activity, negative = inhibition",AC50
COc1ccc(NC(=O)N2CC3(CCN(C(=O)c4ccc(OC)cc4)CC3)C2)cc1,8.59% (inactive),
CCOC(=O)CC1NC(=O)c2ccccc21 (configuration not stated),11.6% (inactive),
O=C(NNc1nc2ccccc2s1)c1ccccc1F,-25.1% (inactive),
CCc1ccccc1NC(=O)c1nnn(CC(=O)Nc2ccccc2C)c1N,-18.4% (inactive),
CCOC(=O)CSc1nnc(CSc2nc3sc4c(c3c(=O)[nH]2)CCCC4)n1-c1ccccc1,-29.7% (inactive),
CCNc1ncc2nc(-c3cccs3)c(=O)n(CCC#N)c2n1,,1.26 µM (active)
CC(C)CO/N=C1/C[C@@H](O)[C@@H](O)[C@@H]2[C@@H]3C(=O)N(Cc4ccc5c(c4)OCO5)C(=O)[C@H]3CC[C@H]12,-12.3% [at 11.4 µM] (inactive),
CCN(CC)c1ccc(N2C(=O)/C(=C/c3cccnc3)SC2=S)cc1,20.9% (inactive),
CCN1CCN(C(=S)c2ccc(Br)cc2)CC1,,1 µM (active)
CCC/C=C(\CCC)C(NC(=O)c1ccc(C(F)(F)F)cc1)c1ccc(C(F)(F)F)cc1 (configuration not stated),0.53% (inactive),
COc1ccc(CNC(=O)C2CSC(=O)C2)cc1 (configuration not stated),6.49% (inactive),
O=C(CSCc1ccccc1)Nc1cccc(C(=O)Nc2ccccc2C(=O)O)c1,-0.0467% (inactive),
O=C(NC(=S)Nc1nc(-c2ccc(Br)cc2)cs1)c1cccnc1,3.04% (inactive),
Cc1nc2nc(-c3ccc(Cl)cc3)nn2c(C)c1Cl,-3.06% (inactive),
COc1ccc(Sc2ccc(NC(=O)c3ccccc3Cl)cc2C#N)cc1,-7.88% (inactive),
Cc1cccc(OC2(c3ccccc3)OC(=O)c3ccccc32)c1C (configuration not stated),-6.72% (inactive),
c1cncc(-c2cncnc2NC2CCNCC2)c1,-6.86% (inactive),
CCn1c(SCC(=O)Nc2sc3c(c2C#N)CCC(C(C)(C)C)C3)nnc1-c1ccco1 (configuration not stated),-4.2% (inactive),
Cc1cccc(NC2=NC(=S)N(c3ccc(C(=O)O)cc3)C23CCCCC3)c1,33.6% (inactive),
Cn1c(=O)n(-c2cccc(Cl)c2)c(=O)c2c3c(sc21)COC(C)(C)C3,6.87% (inactive),
